Structures are written as SMILES. Results filed as inconclusive are left out. Active and inactive are the calls of the source. Calls come from the whole dose curve; as a rule, active = well fitted inhibition curve with a large enough effect; inconclusive = small, poorly fitted or top-dose-only effect; inactive = no such curve, though single readings can be large or run the other way.

Results on 37 compounds are retold here after PubChem BioAssay AID651791 (National Center for Advancing Translational Sciences (NCATS), 2012).
Potency is the fitted concentration of half-maximal effect.

This assay in a line: InCell qHTS Assay for Inhibitors of the mTORC1 Signaling Pathway in MEF (Tsc2-/-, p53-/-) Cells: Hit Validation.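 Note: phospho-S6 Ser235/236 signal normalized to propidium iodide cell count per well; nearly all actives have a fitted effect of over 75% in size.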 The note with it: phospho-rpS6 immunofluorescence, 24 h; activity change, negative = inhibition: at 38.3 µM (top of the series).
Consider `CCOc1c(Br)cc(C2CC(=O)Nc3cc4c(cc32)OCO4)cc1OC` (configuration not stated), for which the activity change, negative = inhibition is -100%. Take `COc1cc(Cl)c(C)cc1NC(c1ccccc1)c1nnc(-c2ccccc2Cl)o1` (configuration not stated): the activity change, negative = inhibition was -100%. Regarding `Cc1cc(OCC(=O)NCC2(N3CCN(C)CC3)CCCCC2)cc(C)c1Cl`, the activity change, negative = inhibition was -100%.

Consider `CC(=O)Nc1ccc2nc(-c3cc(C)ccc3C)[nH]c2c1`, for which the activity change, negative = inhibition was -100%. Regarding `O=C(NCCc1ccc(Cl)cc1)C(=O)NCC(c1cccs1)S(=O)(=O)c1cccs1` (configuration not stated), the activity change, negative = inhibition was -100%.

In the case of `Cc1ccc(C)c(N2CCN(CCCNC(=O)c3nnc(Cc4ccc(F)cc4Cl)o3)CC2)c1`, the activity change, negative = inhibition was determined as 1.72%.

Turning to `O=C(NC1CCN(Cc2ccccc2)CC1)c1ccc(Cn2c(=O)c3ccccc3n(Cc3ccc(F)cc3)c2=O)cc1`, the activity change, negative = inhibition is -100%. Turning to `CCC1=Nc2cc(C(=O)NC3CCC(C)CC3)ccc2Sc2ccc(C)cc21` (configuration not stated), the activity change, negative = inhibition was -100%. Still for that read-out and setting: in the case of `Cc1ccc(NC(=O)c2c(NC(=O)C(F)(F)F)sc3c2CCCCC3)cc1` it was -100%. In the case of `O=c1oc2ccccc2cc1-c1cn2cc(Cc3ccccc3F)sc2n1`, the activity change, negative = inhibition was -100%. `Cc1cccc(OCC(=O)Nc2ccc3c(c2)N(C)C(=O)c2ccccc2S3)c1`: the activity change, negative = inhibition was -100%. As for `CN(C)c1ccc(NC(=O)Cn2cc(S(=O)(=O)Cc3ccccc3Cl)c3ccccc32)cc1`, the activity change, negative = inhibition is -29.2%. Turning to `Cc1nn(CC(=O)N2CCN(c3ccccc3F)CC2)c(=O)c2cccn12`, the activity change, negative = inhibition was -100%.

For `COC(=O)c1cccc(-n2c(CCC(=O)O)ccc2-c2ccc(OC)cc2)c1`, the activity change, negative = inhibition was -100%. Consider `Cc1ccc(NC(=O)Nc2cccs2)c(C)c1`, for which the activity change, negative = inhibition was -100%. `CCCCN1C(=O)C(O)(c2c(C)[nH]c3ccccc23)c2cc(Br)ccc21` (configuration not stated): the activity change, negative = inhibition was -21.8%. The same measure, in the same setting: in the case of `CC(C)(C)C(=O)Nc1ccc(-c2nc3ccc(NC(=O)C(C)(C)C)cc3[nH]2)cc1` it was -27%. As to `CCc1ccc(S(=O)(=O)N(C(=O)Oc2ccccc2)c2ccc3oc(C)c(C(=O)OC)c3c2)cc1`, the activity change, negative = inhibition was -12.1%. As for `C=CCc1c(C)nc2nc(SCC(=O)Nc3ccc(C)c(C)c3)nn2c1C`, the Potency is 9.27 µM (active). With `CCc1ccc(-c2nc(CSCC(=O)NCc3ccc(C)cc3)c(C)o2)cc1`, the activity change, negative = inhibition is -100%. Turning to `CN1CCN(C2(CNC(=O)COc3ccc(C(C)(C)C)cc3)CCCCC2)CC1`, the activity change, negative = inhibition was -100%. As to `COc1cc(NC(=O)Cn2nc(C(F)(F)F)c3c2CCCC3)c(OC)cc1Cl`, the activity change, negative = inhibition is -100%. `COc1ccccc1N=c1scc(-c2ccc(S(=O)(=O)N3CCCC3)cc2)n1C`: the activity change, negative = inhibition was -100%. Regarding `Cc1cccc(CS(=O)(=O)c2ncc(Cl)c(C(=O)Nc3nnc(C(C)C)s3)n2)c1`, the Potency is 13.1 µM (active). For the compound `COc1ccc(Cl)cc1NC(=O)CSc1nc(-c2ccco2)cc(C(F)(F)F)n1`, the activity change, negative = inhibition is -100%. Still for that read-out and setting: the result for `Cc1ccc(C)c(S(=O)(=O)NCC(c2ccco2)S(=O)(=O)c2ccc(F)cc2)c1` (configuration not stated) reads -100%; that for `CC(=O)N1CCCc2cc(S(=O)(=O)N(Cc3ccccc3)C(C)C)ccc21`, -100%. Still for that read-out and setting: in the case of `CCCN(c1ccccc1CC)S(=O)(=O)c1ccc2c(c1)CC(C)N2C(=O)C1CC1` (configuration not stated) it was -100%; in that of `O=C(/C=C/c1ccco1)Nc1ccc(Cl)c(-c2nc3cc(Cl)ccc3o2)c1`, -100%. In the case of `O=C1c2[nH]nc(-c3ccccc3O)c2C(c2ccc(Cl)cc2)N1CCc1ccccc1` (configuration not stated), the activity change, negative = inhibition was -21.4%. Regarding `CCS(=O)(=O)c1ccccc1C(=O)N(Cc1cccnc1)c1nc2cc(C)c(C)cc2s1`, the activity change, negative = inhibition was -100%.

With `Cc1ccc(-c2noc(CCC(=O)N(C)c3ccccc3F)n2)cc1`, the activity change, negative = inhibition is -100%. With `CCOc1ccccc1NC(=O)CN1C(=O)C(=O)c2ccccc21`, the activity change, negative = inhibition is -100%. For `Nc1nc(Nc2ccccc2F)sc1C(=O)c1ccc(Cl)cc1`, the activity change, negative = inhibition is -100%. For `CC(C)c1nnc(NC(=O)c2nc(S(=O)(=O)Cc3ccccc3)ncc2Cl)s1`, the Potency was 3.29 µM (active). Regarding `Cc1cccc(OCc2ccc(-c3nc(C#N)c(NCCN(C)C)o3)o2)c1`, the activity change, negative = inhibition was -100%.

On to `CCOc1ccc(-n2c(C)nc3c(cnn3-c3ccc(C)cc3)c2=O)cc1`, for which the activity change, negative = inhibition was -100%.
